The text below walks through data of PubChem BioAssay AID720519 (National Center for Advancing Translational Sciences (NCATS), 2013).

Records with an inconclusive call do not appear. Values without a mark were called inactive. Calls follow the shape of the dose curve; as a rule, active = well fitted activation curve with a large enough effect; inconclusive = small, poorly fitted or top-dose-only effect; inactive = flat fitted curve, though single readings scatter.

The nature of this test: qHTS for Inhibitors of Cell Surface uPA Generation: Confirmatory Assay for Cherry-picked Compounds. Also: 0% is about no effect. The note with it: cell surface uPA activity generation, qHTS confirmation; series mostly up to 115 µM; inhibition: at the top concentration. A digest of the protocol: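 RAW 264.7 cells at 4000/well, incubated overnight, then treated with compounds. After 24 h at 37 C, viability was read by ATPlite luminescence. An increase in signal indicates blocked uPA-dependent LF entry.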
As for `O=C(NC[C@H]1CCCO1)c1cccc2c1C(=O)c1ccc(-c3ccc(F)cc3OCc3ccccc3)cc1S2(=O)=O`, the “inhibition” value was -2.02%.

On to `COC(=O)CNC(=O)COC(=O)/C=C/c1ccccc1[N+](=O)[O-]`, for which the “inhibition” value was -2.86%.

In the case of `O=C(Nc1ccc(Cl)cn1)C1CCCN(c2ncnc3c2nc2n3CCCCC2)C1` (configuration not stated), the “inhibition” value is -3.69%.

For the compound `CC(/C=C1\SC(=S)N(CCCC(=O)Nc2ccc(C(=O)O)cc2)C1=O)=C\c1ccccc1`, the “inhibition” value is -2.46%.

Consider `O=C(NC1CC1)C1CCCN(C(=O)NC2CCCCC2)C1` (configuration not stated), for which the “inhibition” value was -1.77%.

On to `Cc1cc2c(cc1S(=O)(=O)Nc1ccc(F)cc1)n(C)c(=O)c(=O)n2C`, for which the “inhibition” value is -1.34%.

Regarding `COc1cccc(C(=O)NCc2ccc3[nH]c(C)cc3c2)c1`, the “inhibition” value is -1.27%.

Turning to `CCCCN(CC)CCNC(=O)c1cc2cc3ccc(Cl)cc3nc2o1`, the “inhibition” value is -3.31%.

`CCOc1ncccc1C(=O)NCc1ccccc1Cl`: the “inhibition” value is 0.688%.

In the case of `CCOC(=O)C1CCN(C(=O)COC(=O)c2c(C)c(CC)nc3ccccc23)CC1`, the “inhibition” value was -3.11%.

As for `C[C@H](CO)N1C[C@H](C)[C@@H](CN(C)C(=O)Nc2ccccc2)Oc2c(NS(=O)(=O)c3ccccc3)cccc2C1=O`, the “inhibition” value was 0.588%.

With `COc1ccc(CC(=O)Nc2nc(C)cs2)cc1OC`, the “inhibition” value is -2.97%.

With `O=C1OCC/C1=C\c1ccc(O)cc1`, the “inhibition” value was -2.46%.

`Cc1c(NC(=O)C(C)OC(=O)CCC2CCCC2)c(=O)n(-c2ccccc2)n1C` (configuration not stated): the “inhibition” value is 0.008%.

For the compound `CNS(=O)(=O)c1cc(-c2nnc(Nc3ccc(CC(N)=O)cc3)c3ccccc23)ccc1C`, the “inhibition” value was -0.898%.

Consider `CC(C)(C)S(=O)(=O)N1C[C@H]2CC/C=C\C/C(c3ccccc3)=C\2[C@@H]1CCO`, for which the “inhibition” value is -0.435%.

Take `C/C=C/C(=O)Nc1cccc(C2=NOC3(C2)C[C@@H](C(N)=O)N(C(=O)c2cc([N+](=O)[O-])cc([N+](=O)[O-])c2C)C3)c1` (some centres not stated): the “inhibition” value was -2.11%.

Broadly, the inhibition is the drop in the measured response relative to a control, in per cent.
